Source: PubChem BioAssay (NCI)
About 79,000 compounds went through this panel and 15% of them were active in at least one assay; those are over-represented in the sample as a whole. Calls of active or inactive are those of the source. Cut-off read from the data, not from the text of the source: active = growth inhibition above about 70%; inactive = the rest.

Tests used:
[1] = NCI Yeast Anticancer Drug Screen. Data for the wt1 strain (AID 149);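 note: 0% = growth of vehicle-treated wt1 cultures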; conditions: S. cerevisiae wt1 strain (SPY 50644) growth inhibition, hits give high values
How it was run: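 Each compound is tested on wt1 yeast and the loss of growth versus vehicle gives the inhibition value.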

[2] = NCI Yeast Anticancer Drug Screen. Data for the mgt1 strain (AID 153); conditions: S. cerevisiae mgt1 mutant growth inhibition, hits give high values
How it was run: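 mgt1 strain exposed; growth vs vehicle control recorded as inhibition.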

[3] = NCI Yeast Anticancer Drug Screen. Data for the rad50 strain (AID 155);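 note: 0% = growth of vehicle-only cultures of the same strain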; conditions: S. cerevisiae rad50 strain growth inhibition, hits give high values
How it was run: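 Vehicle-treated cultures provide the reference for the growth inhibition reported for compound-exposed, repair-deficient yeast.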

[4] = NCI Yeast Anticancer Drug Screen. Data for the mec2-1 strain (AID 157); conditions: S. cerevisiae mec2-1 strain, hits give high values
How it was run: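 Vehicle-treated cultures served as reference for growth inhibition of compound-exposed mec2-1 yeast.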

[5] = NCI Yeast Anticancer Drug Screen. Data for the rad14 strain (AID 159);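 note: 0% = growth of vehicle-treated control cultures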; conditions: S. cerevisiae rad14 strain growth inhibition, hits give high values
How it was run: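 Inhibition of growth is reported for a repair-deficient yeast mutant following compound treatment, calculated relative to cultures that received vehicle.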

[6] = NCI Yeast Anticancer Drug Screen. Data for the sgs1 mgt1 strain (AID 161);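 note: 0% = growth of cultures given vehicle only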; conditions: S. cerevisiae sgs1 mgt1 strain, hits give high values
How it was run: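 Genetically altered yeast, compound exposure, growth inhibition relative to vehicle.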

[7] = NCI Yeast Anticancer Drug Screen. Data for the CLN2oe strain (AID 163);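 note: 0% = growth of vehicle-only control cultures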; conditions: S. cerevisiae CLN2oe strain, hits give high values
How it was run: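 Inhibition relative to vehicle-treated yeast is reported. Cells: strain with genetic alteration in cell-cycle control, grown with compound.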

[8] = NCI Yeast Anticancer Drug Screen. Data for the cln2 rad14 strain (AID 165);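 note: 0% = growth equal to vehicle treated cultures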; conditions: S. cerevisiae cln2 rad14 strain, hits give high values
How it was run: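 Each compound was tested on cln2 rad14 yeast. Inhibition of growth was calculated against vehicle-exposed controls.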

[9] = NCI Yeast Anticancer Drug Screen. Data for the bub3 strain (AID 167); conditions: S. cerevisiae bub3 mutant strain, hits give high values
How it was run: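 Mutant yeast screening strain plus compound; vehicle-treated cultures serve as the 0% inhibition reference.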

[10] = NCI Yeast Anticancer Drug Screen. Data for the wt2 strain (AID 169); conditions: S. cerevisiae wt2 strain growth inhibition, hits give high values
How it was run: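 Inhibition of yeast growth was determined after compound treatment, normalised to controls receiving only vehicle.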

[11] = NCI Yeast Anticancer Drug Screen. Data for the mlh1 strain (AID 171);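 note: 0% = growth of vehicle-treated control cultures of the same strain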; conditions: S. cerevisiae mlh1 strain growth inhibition, hits give high values
How it was run: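 Vehicle-normalised growth inhibition of a repair- or checkpoint-altered yeast strain following compound treatment.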

[12] = NCI Yeast Anticancer Drug Screen. Data for the sgs1 strain (AID 173);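 note: 0% = growth of vehicle-only control cultures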; conditions: S. cerevisiae sgs1 mutant, hits give high values
How it was run: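 Screen format: yeast with repair or checkpoint alterations, compound exposure, growth read relative to vehicle.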

[13] = NCI Yeast Anticancer Drug Screen. Data for the mlh1 rad18 strain (AID 175); conditions: S. cerevisiae mlh1 rad18 strain growth inhibition, hits give high values
How it was run: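 Vehicle-treated cultures served as the reference for growth inhibition in a yeast strain carrying DNA damage repair alterations exposed to each compound.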

[14] = NCI Yeast Anticancer Drug Screen. Data for the rad18 strain (AID 177); conditions: S. cerevisiae rad18 mutant growth inhibition, hits give high values
How it was run: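 Test articles were incubated with altered yeast defective in DNA damage repair. Results are given as inhibition of growth versus vehicle.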

[15] = at 5.0 µM (retest, dose inferred, filed as 0.5)
[16] = at 50.0 µM (retest, dose inferred, filed as 5.0)

Measured: growth inhibition

Cc1c(N=Nc2ccc(Cl)cc2)c(C)n(C2OC(CO)C(O)C(O)C2O)c(=S)c1C#N (stereo not drawn)
active: [2]; at 100.0 µM 91% | [5]; at 100.0 µM 71% | [6]; at 50.0 µM 87% | [9]; at 50.0 µM 75.5% | [10]; at 100.0 µM 90% | [11]; at 100.0 µM 90% | [12]; at 100.0 µM 82% | [13]; at 50.0 µM 83.9% | [14]; at 100.0 µM 83%
inactive: [1]; at 1.2 µM 1% | [1]; at 3.7 µM 2% | [1]; at 11.0 µM 3% | [1]; at 33.0 µM 9% | [1]; at 100.0 µM 24% | [2]; at 1.2 µM -1% | [2]; at 3.7 µM 1% | [2]; at 11.0 µM 12% | [2]; at 33.0 µM 66% | [3]; at 1.2 µM -3% | [3]; at 3.7 µM -9% | [3]; [15] -11% | [3]; at 11.0 µM -2% | [3]; at 33.0 µM 35% | [3]; [16] 52% | [3]; at 50.0 µM 60.4% | [3]; at 100.0 µM 66% | [4]; at 1.2 µM 2% | [4]; at 3.7 µM 3% | [4]; [15] -5% | [4]; at 11.0 µM 6% | [4]; at 33.0 µM 21% | [4]; [16] 40% | [4]; at 50.0 µM 60.2% | [4]; at 100.0 µM 28% | [5]; at 1.2 µM -2% | [5]; at 3.7 µM -3% | [5]; at 11.0 µM 6% | [5]; at 33.0 µM 28% | [6]; [15] 1% | [6]; [16] 65% | [7]; at 1.2 µM -2% | [7]; at 3.7 µM -2% | [7]; at 11.0 µM 1% | [7]; at 33.0 µM 15% | [7]; at 100.0 µM 54% | [8]; [15] 44% | [8]; [16] 52% | [8]; at 50.0 µM 59.5% | [9]; at 1.2 µM 0% | [9]; at 3.7 µM 2% | [9]; [15] 1% | [9]; at 11.0 µM 9% | [9]; at 33.0 µM 23% | [9]; [16] -3% | [9]; at 100.0 µM 45% | [10]; at 1.2 µM -2% | [10]; at 3.7 µM -3% | [10]; at 11.0 µM 1% | [10]; at 33.0 µM 37% | [11]; at 1.2 µM 2% | [11]; at 3.7 µM 1% | [11]; at 11.0 µM 8% | [11]; at 33.0 µM 45% | [12]; at 1.2 µM 1% | [12]; at 3.7 µM 5% | [12]; at 11.0 µM 12% | [12]; at 33.0 µM 55% | [13]; [15] -19% | [13]; [16] 53% | [14]; at 1.2 µM -1% | [14]; at 3.7 µM 8% | [14]; at 11.0 µM 18% | [14]; at 33.0 µM 59%

O=C1OC(/C=C/c2ccccc2)Sc2ccccc21 (stereo not drawn)
active: [9]; at 50.0 µM 89.3%
inactive: [1]; at 1.2 µM -3% | [1]; at 3.7 µM 0% | [1]; at 11.0 µM 1% | [1]; at 33.0 µM 2% | [1]; at 100.0 µM 8% | [2]; at 1.2 µM -1% | [2]; at 3.7 µM 2% | [2]; at 11.0 µM 4% | [2]; at 33.0 µM 10% | [2]; at 100.0 µM 44% | [3]; at 1.2 µM 3% | [3]; at 3.7 µM 4% | [3]; [15] -16% | [3]; at 11.0 µM 10% | [3]; at 33.0 µM 14% | [3]; [16] 1% | [3]; at 50.0 µM -0.5% | [3]; at 100.0 µM 27% | [4]; at 1.2 µM -3% | [4]; at 3.7 µM -3% | [4]; [15] 10% | [4]; at 11.0 µM 0% | [4]; at 33.0 µM 10% | [4]; [16] 8% | [4]; at 50.0 µM 29.8% | [4]; at 100.0 µM 24% | [5]; at 1.2 µM 1% | [5]; at 3.7 µM 0% | [5]; at 11.0 µM 4% | [5]; at 33.0 µM 12% | [5]; at 100.0 µM 23% | [6]; [15] 3% | [6]; [16] 7% | [6]; at 50.0 µM 30.9% | [8]; [15] -34% | [8]; [16] -47% | [8]; at 50.0 µM -26.9% | [9]; at 1.2 µM 5% | [9]; at 3.7 µM 11% | [9]; [15] 7% | [9]; at 11.0 µM 33% | [9]; at 33.0 µM 46% | [9]; [16] 50% | [9]; at 100.0 µM 62% | [10]; at 1.2 µM -2% | [10]; at 3.7 µM -8% | [10]; at 11.0 µM -2% | [10]; at 33.0 µM 1% | [10]; at 100.0 µM 10% | [11]; at 1.2 µM 1% | [11]; at 3.7 µM 3% | [11]; at 11.0 µM 7% | [11]; at 33.0 µM 12% | [11]; at 100.0 µM 26% | [12]; at 1.2 µM 0% | [12]; at 3.7 µM 2% | [12]; at 11.0 µM 6% | [12]; at 33.0 µM 12% | [12]; at 100.0 µM 25% | [14]; at 1.2 µM 1% | [14]; at 3.7 µM 4% | [14]; at 11.0 µM 7% | [14]; at 33.0 µM 19% | [14]; at 100.0 µM 43%
